# Reference: PubChem BioAssay (EPA / NIEHS)
# Activity calls are given as the source filed them. Rule for the calls: active = hit-call score of the fitted dose curve at least 0.9, where 1 is the maximum; inactive = score below 0.9.
# How the values were obtained:
# Conditions in all cases: mRNA level, 48 h; actives raise or lower the signal
# [1] = read-out: Lipoprotein lipase (LPL), LPL (gene 4023); assay: LTEA_HepaRG_LPL: Life Technologies and Expression Analysis (LTEA) Assay for Lipoprotein lipase (LPL) using HepaRG (AID 2283515)
# Summary of the method: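 Concentration-response testing used half-log steps from 100 uM in 0.5% DMSO on human HepaRG cells, 48 h, duplicate wells. Phenobarbital 1 mM served as induction control; LPL mRNA was normalized to ACTB, GAPDH, POLR2A.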
# [2] = read-out: MicroRNA 122 (MIR122), gene 406906; assay: LTEA_HepaRG_MIR122: Life Technologies and Expression Analysis (LTEA) Assay for MicroRNA 122 (MIR122) using HepaRG (AID 2283516); note: the transcript read is the microRNA miR-122
# Summary of the method: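 Expression measured by microfluidic qRT-PCR with three housekeeping genes for normalisation, after 48 h treatment of HepaRG cultures. Eight concentrations (top 100 uM, half-log steps, 0.5% DMSO vehicle) in duplicate; gain or loss fitted relative to vehicle.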
# [3] = read-out: matrix metalloproteinase-10 (MMP10), MMP10 (gene 4319); assay: LTEA_HepaRG_MMP10: Life Technologies and Expression Analysis (LTEA) Assay for matrix metalloproteinase-10 (MMP10) using HepaRG (AID 2283517)
# Summary of the method: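 In differentiated HepaRG cultures kept in 0.5% DMSO, test chemicals act for 48 h over an eight-point range with a top dose of 100 uM. Expression is then quantified by TaqMan RT-PCR against ACTB, GAPDH and POLR2A.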
# [4] = read-out: MYC, MYC (gene 4609); assay: LTEA_HepaRG_MYC: Life Technologies and Expression Analysis (LTEA) Assay for MYC using HepaRG (AID 2283518)
# Summary of the method: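 Expression changes were scored by TaqMan qRT-PCR with ACTB, GAPDH and POLR2A normalization. Cultures in serum-free induction medium received duplicate 8-point concentration series, highest 100 uM, for 48 h; DMSO (0.5%) served as baseline.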
# [5] = read-out: matrix metalloproteinase-3 (MMP3), MMP3 (gene 4314); assay: LTEA_HepaRG_MMP3: Life Technologies and Expression Analysis (LTEA) Assay for matrix metalloproteinase-3 (MMP3) using HepaRG (AID 2283519)
# Summary of the method: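 Human liver HepaRG cultures received chemicals (top concentration 100 uM, 0.5% DMSO) for 48 h in duplicate. MMP3 mRNA induction or loss was then assessed via TaqMan qRT-PCR with housekeeping-gene normalisation.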
# [6] = read-out: Paternally Expressed 10 (PEG10), PEG10 (gene 23089); assay: LTEA_HepaRG_PEG10: Life Technologies and Expression Analysis (LTEA) Assay for Paternally Expressed 10 (PEG10) using HepaRG (AID 2283520)
# Summary of the method: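 PEG10 transcript measured by Fluidigm qRT-PCR, normalized to three housekeeping genes, in HepaRG cells treated 48 h (highest 100 uM, half-log steps, 0.5% DMSO vehicle). Cells plated 48 h before switching to serum-free induction medium.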
# [7] = read-out: Nuclear factor NF-kappa-B p105 subunit (Homo sapiens) (UniProt P19838); assay: LTEA_HepaRG_NFKB1: Life Technologies and Expression Analysis (LTEA) Assay for Nuclear Factor Kappa B Subunit 1 (NFKB1) using HepaRG (AID 2283521);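 note: differentiated human HepaRG liver cells in serum-free induction medium; TaqMan qRT-PCR transcript normalised to ACTB GAPDH and POLR2A housekeeping genes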
# Summary of the method: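 HepaRG, 48 h exposure; 8-pt half-log series from 100 uM in 0.5% DMSO; duplicates. Readout: NFKB1 mRNA by qRT-PCR (Fluidigm arrays), housekeeping-normalized. Gain/loss fit vs DMSO baseline.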
# [8] = read-out: Protein phosphatase 2A (PPP2R4), PTPA (gene 5524); assay: LTEA_HepaRG_PPP2R4: Life Technologies and Expression Analysis (LTEA) Assay for Protein phosphatase 2A (PPP2R4) using HepaRG (AID 2283522)
# Summary of the method: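 Expression was quantified by Fluidigm qRT-PCR normalised to three housekeeping genes after 48 h treatment. Human HepaRG cells received an 8-point series from 100 µM downward by half-logs, in duplicate with 0.5% DMSO vehicle and 1 mM phenobarbital as induction control.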
# [9] = read-out: Phosphatase and tensin (PTEN), PTEN (gene 5728); assay: LTEA_HepaRG_PTEN: Life Technologies and Expression Analysis (LTEA) Assay for Phosphatase and tensin (PTEN) using HepaRG (AID 2283523)
# Summary of the method: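 Expression of PTEN is quantified in the human liver line HepaRG following two days of dosing (top concentration 100 uM, half-log dilutions, 0.5% DMSO). Values derive from bidirectional curve fitting relative to DMSO controls.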
# [10] = read-out: solute carrier (SLC22A1), SLC22A1 (gene 6580); assay: LTEA_HepaRG_SLC22A1: Life Technologies and Expression Analysis (LTEA) Assay for solute carrier (SLC22A1) using HepaRG (AID 2283524);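 for AC50: differentiated human HepaRG liver cells in serum-free induction medium; TaqMan qRT-PCR normalized to ACTB GAPDH and POLR2A housekeeping genes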
# Summary of the method: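 Transcript induction or suppression of SLC22A1 in human HepaRG cultures is scored after 48 h chemical treatment, with DMSO (0.5%) as baseline for bidirectional fitting. Concentrations span eight half-log points topping at 100 uM.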
# [11] = read-out: NAD(P)H dehydrogenase [quinone] 1 (NQO1), NQO1 (gene 1728); assay: LTEA_HepaRG_NQO1: Life Technologies and Expression Analysis (LTEA) Assay for NAD(P)H dehydrogenase [quinone] 1 (NQO1) using HepaRG (AID 2283526)
# Summary of the method: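 NQO1 transcript induction or loss measured by TaqMan qRT-PCR, referenced to three housekeeping genes and fitted bidirectionally against 0.5% DMSO. HepaRG cultures exposed 48 h, duplicate, eight-point half-log series, top 100 uM.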
# [12] = read-out: Nuclear factor erythroid 2-related factor 2 (Homo sapiens) (UniProt Q16236); assay: LTEA_HepaRG_NFE2L2: Life Technologies and Expression Analysis (LTEA) Assay for Nuclear factor erythroid 2-related factor 2 (NFE2L2) Transcription Factor using HepaRG (AID 2283527);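 for outcome: TaqMan qRT-PCR transcript level normalised to ACTB GAPDH and POLR2A housekeeping genes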
# Summary of the method: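 Human liver HepaRG line treated in duplicate for 48 h with an eight-point series topping at 100 uM. Gene expression of NFE2L2 by qRT-PCR, bidirectionally fitted against the vehicle control.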
# [13] = read-out: succinate dehydrogenase complex iron sulfur subunit B (SDHB), SDHB (gene 6390); assay: LTEA_HepaRG_SDHB: Life Technologies and Expression Analysis (LTEA) Assay for succinate dehydrogenase complex iron sulfur subunit B (SDHB) using HepaRG (AID 2283528)
# Summary of the method: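 Readout is SDHB transcript level by qRT-PCR, normalised to three housekeeping genes and fitted bidirectionally against 0.5% DMSO vehicle. Human HepaRG cells were treated for 48 h at up to 100 uM.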
# [14] = read-out: Signal transducer and activator of transcription 3 (Homo sapiens) (UniProt P40763); assay: LTEA_HepaRG_STAT3: Life Technologies and Expression Analysis (LTEA) Assay for Signal transducer and activator of transcription (STAT3) using HepaRG (AID 2283529)
# Summary of the method: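 In this transcriptional endpoint, HepaRG cultures receive test chemicals at up to 100 uM for 48 h, tested in duplicate. STAT3 mRNA is normalized to ACTB, GAPDH and POLR2A.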
# [15] = read-out: solute carrier (SLCO1B1), SLCO1B1 (gene 10599); assay: LTEA_HepaRG_SLCO1B1: Life Technologies and Expression Analysis (LTEA) Assay for solute carrier (SLCO1B1) using HepaRG (AID 2283530)
# Summary of the method: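 Human HepaRG cultures treated for 48 h with an eight-concentration half-log series topping at 100 uM; SLCO1B1 measured by qRT-PCR and fitted bidirectionally relative to DMSO.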
# [16] = read-out: sulfotransferase 2A1 (SULT2A1), SULT2A1 (gene 6822); assay: LTEA_HepaRG_SULT2A1: Life Technologies and Expression Analysis (LTEA) Assay for sulfotransferase 2A1 (SULT2A1) using HepaRG (AID 2283531)
# Summary of the method: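 Gene-expression endpoint in a human liver cell line: SULT2A1 mRNA change after 48 h chemical treatment, curves fitted in both directions relative to 0.5% DMSO vehicle. Concentrations spanned eight half-log steps from 100 uM.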
# [17] = read-out: Transforming Growth Factor (TGFB1), TGFB1 (gene 7040); assay: LTEA_HepaRG_TGFB1: Life Technologies and Expression Analysis (LTEA) Assay for Transforming Growth Factor (TGFB1) Transporter using HepaRG (AID 2283533)
# Summary of the method: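 Eight-point concentration-response (max 100 uM, half-log) in HepaRG under serum-free induction conditions, 48 h. TGFB1 mRNA by qRT-PCR, housekeeping-normalized.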
# [18] = read-out: Pyruvate Dehydrogenase Kinase 4 (PDK4), PDK4 (gene 5166); assay: LTEA_HepaRG_PDK4: Life Technologies and Expression Analysis (LTEA) Assay for Pyruvate Dehydrogenase Kinase 4 (PDK4) using HepaRG (AID 2283525)
# Summary of the method: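 Eight-point, half-log concentration series (max 100 uM, 0.5% DMSO) applied to differentiated HepaRG cells for 48 h in duplicate. Endpoint: PDK4 mRNA induction or repression by qRT-PCR against DMSO baseline.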
# [19] = read-out: Transforming Growth Factor (TGFA), TGFA (gene 7039); assay: LTEA_HepaRG_TGFA: Life Technologies and Expression Analysis (LTEA) Assay for Transforming Growth Factor (TGFA) using HepaRG (AID 2283532)
# Summary of the method: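 Gene expression of TGFA was quantified by qRT-PCR after human HepaRG cells were treated for 48 h with test chemicals (eight concentrations, highest 100 uM, 0.5% DMSO). Activity in either direction was fitted relative to DMSO.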
# Signal transducer and activator of transcription 3 (Homo sapiens), sequence (P40763 whole entry, looked up): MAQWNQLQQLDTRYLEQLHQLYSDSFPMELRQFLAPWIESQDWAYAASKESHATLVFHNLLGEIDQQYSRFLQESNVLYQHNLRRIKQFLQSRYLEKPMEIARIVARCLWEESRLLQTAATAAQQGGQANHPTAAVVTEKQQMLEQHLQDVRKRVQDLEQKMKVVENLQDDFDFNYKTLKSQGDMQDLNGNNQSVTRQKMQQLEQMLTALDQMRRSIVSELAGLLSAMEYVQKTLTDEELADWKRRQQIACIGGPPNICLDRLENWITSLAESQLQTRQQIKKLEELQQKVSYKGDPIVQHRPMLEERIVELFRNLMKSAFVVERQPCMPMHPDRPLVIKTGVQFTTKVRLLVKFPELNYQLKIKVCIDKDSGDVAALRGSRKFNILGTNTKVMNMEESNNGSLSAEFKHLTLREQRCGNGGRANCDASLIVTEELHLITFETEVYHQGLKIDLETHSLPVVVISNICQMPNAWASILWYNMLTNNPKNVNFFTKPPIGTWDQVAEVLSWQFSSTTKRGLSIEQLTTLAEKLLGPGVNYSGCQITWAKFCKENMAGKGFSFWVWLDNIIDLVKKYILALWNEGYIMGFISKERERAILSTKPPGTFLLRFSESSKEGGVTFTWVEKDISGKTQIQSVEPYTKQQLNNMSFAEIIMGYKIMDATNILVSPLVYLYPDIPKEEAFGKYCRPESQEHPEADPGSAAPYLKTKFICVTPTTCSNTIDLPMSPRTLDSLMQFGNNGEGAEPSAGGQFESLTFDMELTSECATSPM
# Nuclear factor NF-kappa-B p105 subunit (Homo sapiens), sequence (P19838 whole entry, looked up): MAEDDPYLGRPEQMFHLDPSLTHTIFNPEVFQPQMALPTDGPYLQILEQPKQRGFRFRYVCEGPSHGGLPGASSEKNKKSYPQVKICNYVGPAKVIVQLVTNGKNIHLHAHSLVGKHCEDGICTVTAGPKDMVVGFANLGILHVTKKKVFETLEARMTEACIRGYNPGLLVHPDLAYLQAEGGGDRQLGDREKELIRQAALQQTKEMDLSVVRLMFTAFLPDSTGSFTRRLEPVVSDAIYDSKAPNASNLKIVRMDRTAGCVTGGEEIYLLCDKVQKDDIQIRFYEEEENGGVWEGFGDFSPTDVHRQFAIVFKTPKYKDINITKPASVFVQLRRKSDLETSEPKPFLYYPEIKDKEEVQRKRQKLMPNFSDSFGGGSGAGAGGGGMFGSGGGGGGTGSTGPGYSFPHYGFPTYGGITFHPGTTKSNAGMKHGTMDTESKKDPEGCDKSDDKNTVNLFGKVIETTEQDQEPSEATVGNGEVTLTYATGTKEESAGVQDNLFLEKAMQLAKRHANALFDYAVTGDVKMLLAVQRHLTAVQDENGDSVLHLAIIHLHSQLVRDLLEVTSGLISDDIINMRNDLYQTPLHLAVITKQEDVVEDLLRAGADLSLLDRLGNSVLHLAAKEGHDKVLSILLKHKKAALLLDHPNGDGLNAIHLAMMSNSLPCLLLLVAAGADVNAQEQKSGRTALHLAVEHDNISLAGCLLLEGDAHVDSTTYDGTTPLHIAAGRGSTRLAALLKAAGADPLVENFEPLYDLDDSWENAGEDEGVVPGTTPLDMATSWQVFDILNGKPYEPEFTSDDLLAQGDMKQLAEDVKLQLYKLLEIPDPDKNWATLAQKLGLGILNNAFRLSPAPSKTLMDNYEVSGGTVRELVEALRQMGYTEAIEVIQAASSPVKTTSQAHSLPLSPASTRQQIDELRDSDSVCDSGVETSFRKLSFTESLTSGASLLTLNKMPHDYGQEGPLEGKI
# Nuclear factor erythroid 2-related factor 2 (Homo sapiens), sequence (Q16236 whole entry, looked up): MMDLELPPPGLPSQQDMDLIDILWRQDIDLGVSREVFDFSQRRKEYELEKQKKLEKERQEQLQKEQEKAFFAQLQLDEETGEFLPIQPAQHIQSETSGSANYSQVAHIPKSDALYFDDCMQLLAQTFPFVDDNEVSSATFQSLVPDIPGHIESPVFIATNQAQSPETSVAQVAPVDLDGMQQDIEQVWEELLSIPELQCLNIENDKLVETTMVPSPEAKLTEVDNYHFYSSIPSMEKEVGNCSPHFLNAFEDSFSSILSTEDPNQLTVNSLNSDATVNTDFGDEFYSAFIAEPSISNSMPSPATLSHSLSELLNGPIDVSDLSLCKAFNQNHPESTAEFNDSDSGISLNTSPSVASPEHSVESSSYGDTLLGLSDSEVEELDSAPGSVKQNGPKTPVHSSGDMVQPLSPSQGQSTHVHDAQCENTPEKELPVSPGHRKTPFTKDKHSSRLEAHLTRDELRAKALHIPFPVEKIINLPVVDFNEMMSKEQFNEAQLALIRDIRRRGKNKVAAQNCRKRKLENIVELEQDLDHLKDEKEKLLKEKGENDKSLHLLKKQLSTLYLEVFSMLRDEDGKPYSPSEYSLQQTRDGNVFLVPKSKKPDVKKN
smiles,measurement,setting,value
CCCCOC(=O)[C@@H](C)Oc1ccc(Oc2ccc(C#N)cc2F)cc1,AC50,[1],40.4 µM (active)
same,outcome,[2],inactive
same,outcome,[3],inactive
same,outcome,[4],inactive
same,outcome,[5],inactive
same,outcome,[6],inactive
same,outcome,[7],inactive
same,outcome,[8],inactive
same,outcome,[9],inactive
same,outcome,[10],inactive
same,outcome,[11],inactive
same,outcome,[12],inactive
same,outcome,[13],inactive
same,outcome,[14],inactive
same,outcome,[15],inactive
same,outcome,[16],inactive
same,outcome,[17],inactive
CC(Oc1cccc(Cl)c1)C(=O)O (stereo not given),outcome,[1],inactive
same,outcome,[2],inactive
same,outcome,[3],inactive
same,outcome,[4],inactive
same,outcome,[5],inactive
same,outcome,[6],inactive
same,outcome,[8],inactive
same,outcome,[10],inactive
same,outcome,[18],inactive
same,outcome,[11],inactive
same,outcome,[12],inactive
same,outcome,[13],inactive
same,outcome,[14],inactive
same,outcome,[15],inactive
same,outcome,[16],inactive
same,outcome,[17],inactive
N#CSCSC#N,AC50,[1],78.1 µM (active)
same,AC50,[2],65.1 µM (active)
same,AC50,[3],83 µM (active)
same,outcome,[4],inactive
same,outcome,[5],inactive
same,outcome,[6],inactive
same,outcome,[7],inactive
same,outcome,[8],inactive
same,outcome,[9],inactive
same,AC50,[10],74.2 µM (active)
same,outcome,[11],inactive
same,outcome,[12],inactive
same,outcome,[13],inactive
same,outcome,[14],inactive
same,outcome,[15],inactive
same,outcome,[16],inactive
same,outcome,[19],inactive
same,outcome,[17],inactive
CNC(=O)ON=C(SC)C(=O)N(C)C,AC50,[1],0.289 µM (active)
same,outcome,[2],inactive
same,outcome,[3],inactive
same,outcome,[4],inactive
same,outcome,[5],inactive
same,outcome,[6],inactive
same,outcome,[7],inactive
same,outcome,[8],inactive
same,outcome,[9],inactive
same,outcome,[10],inactive
same,outcome,[11],inactive
same,outcome,[12],inactive
same,outcome,[13],inactive
same,outcome,[14],inactive
same,outcome,[15],inactive
same,outcome,[16],inactive
same,outcome,[17],inactive
CC(C)N(C(=O)SCC(Cl)=C(Cl)Cl)C(C)C,outcome,[1],inactive
same,outcome,[2],inactive
same,outcome,[3],inactive
same,outcome,[4],inactive
same,outcome,[5],inactive
same,outcome,[6],inactive
same,outcome,[8],inactive
same,outcome,[9],inactive
same,outcome,[10],inactive
same,outcome,[18],inactive
same,outcome,[11],inactive
same,outcome,[12],inactive
same,outcome,[13],inactive
same,outcome,[14],inactive
same,outcome,[15],inactive
same,outcome,[16],inactive
same,outcome,[19],inactive
same,outcome,[17],inactive
FC(F)C(F)(F)OCC(Cn1cncn1)c1ccc(Cl)cc1Cl (stereo not given),AC50,[1],31.3 µM (active)
same,AC50,[2],59.2 µM (active)
same,AC50,[3],49.8 µM (active)
same,AC50,[4],37.3 µM (active)
same,AC50,[5],66.9 µM (active)
same,outcome,[6],inactive
same,outcome,[7],inactive
same,AC50,[8],90.4 µM (active)
same,outcome,[9],inactive
same,AC50,[10],19.7 µM (active)
same,outcome,[11],inactive
same,AC50,[12],73.7 µM (active)
same,outcome,[13],inactive
same,AC50,[15],70.4 µM (active)
same,AC50,[16],53.8 µM (active)
same,AC50,[17],28.8 µM (active)
CCCSP(=O)(OCC)Oc1ccc(Br)cc1Cl (stereo not given),outcome,[1],inactive
same,outcome,[2],inactive
same,outcome,[3],inactive
same,outcome,[4],inactive
same,outcome,[5],inactive
same,outcome,[6],inactive
same,outcome,[7],inactive
same,outcome,[8],inactive
same,outcome,[9],inactive
same,outcome,[10],inactive
same,outcome,[11],inactive
same,outcome,[12],inactive
same,outcome,[13],inactive
same,outcome,[14],inactive
same,outcome,[15],inactive
same,outcome,[16],inactive
same,outcome,[19],inactive
same,outcome,[17],inactive
